# Experimental data published in the supplement of paper PMC6555819.
# Tested on: PPARg DBDmut:RXRa IVT, anti-PPARg (DBD mutation: PPARg1 K132A/R137A, NR concentration 270 nM, RXRa partner concentration 90 nM)
# Assay: PBM binding z-score (relative to random genomic background probes); higher = stronger binding; sequences stand for … in GC…GCGATTGACAGCGTAGAATGAAGG
# In short: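 Custom Agilent 4×180K protein-binding microarrays carried double-stranded probes. Their 34-nt variable regions held direct-repeat seeds, single-nucleotide variants, half-site ablations and random human genomic background sequences. Arrays were incubated 1 h with ligand-free nuclear receptor dimers in PBS pH 7.4, 2% milk, 0.02% Triton X-100, 1 mM DTT, 0.2 mg/mL BSA and 0.4 mg/ml salmon testes DNA. Antibodies against each partner (one per run) detected binding, and scanned fluorescence was regression-normalized. Binding z-scores use random background probes as reference.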
row,Sequence,PBM binding z-score
1,GCTAGCAGCCCATTTGGGTCACTCAATGACGGGC,-0.831
2,CCTGCTGGGTCAATGGTCAGCTAAAGCAGCTCGC,-1.4
3,TAGCCTAAGTCATTCAGGGGCCAGTATAGAAAGC,0.0399
4,CCTTACGGGTCACTAACAGGTTATAGCATTTGGA,1.26
5,TTCCCAAGGTGAAAGGTCGTTGATGCACGCCTTG,0.3
6,AGAACGAGGGCACGCTGAGTTGATATCAGAGTAG,0.683
7,CTACCAAGGTGAACAAGGTCGTGGATTACTATTC,1.26
8,CGAACTAGGGCAAGGACAGTGAATCTCCGCACGC,0.631
9,CGAATTAGGTCAGAACAGGACAGTGAAGGATGAT,2.8
10,GCTCCTAGGTCAGGTTGGTCAGCTAACGGGTACG,0.131
11,TTACCTAGGTGAAAGGTCGTTGATGCACGCCTTG,1.6
12,TCTATTAGTTGATTAGGGCAACCAAAACAGCGGA,1.55
13,TCGAGTTGGTCAAAGGTCACACACTCGAAATGCG,1.98
14,CAAACTAGGTCACGAAAGGACAAAGTCGAATGAC,5.83
15,TAGCCTAGGTCAGATCGAGCCAGTATACGCTATA,-0.253
16,AATACAGGGTCACTAGGCCAGACTAGGTACGAAT,3.19
17,CGTCCGAGGTCAGAGAGGTCAGTGAATGCCGAGT,-0.171
18,CAAACTAAGTCACAGAGGTCAAAGTCCGTGCGTA,0.32
